Assay outcomes: PubChem BioAssay, several laboratories
V-ATPase pH – regulators of yeast V-ATPase proton transport. AID 504577. response, % at 10 µM. 350,000 compounds, 0.37% hits. S. cerevisiae, pHLuorin cytosolic pH fluorescence; in the data active means response mostly above about 7.3%, no sharp cut-off; inactive means mostly below about 5.4%; further: actives read high
PfHsp90 yeast 2 – reduces growth (ATP signal) of yeast expressing P. falciparum Hsp90. S. cerevisiae expressing PfHsp90, BacTiter-Glo ATP, 48 h; yeast lacking PDR1 and PDR3 efflux regulators. inhibition, % at 9.4 µM. 310,000 compounds, 0.32% hits;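 active means every replicate shows inhibition above about 80%, whatever the replicate mean, limit read from the data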;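 further: 0% = DMSO neutral controls and 100% = 20 µM radicicol positive controls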
TIM10 inh – TIM10 yeast growth inhibition; S. cerevisiae TIM10 strain growth, BacTiter-Glo luminescence, 24 h; inhibition, % at 10 µM; 330,000 compounds, 1.4% hits;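 active means inhibition of 40% or more at the single tested concentration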;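 further: wild-type TIM10 isogenic control strain grown at permissive 25 °C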
tim10-1 inh – tim10-1 yeast growth inhibition; S. cerevisiae tim10-1 ts strain growth, BacTiter-Glo, 24 h; inhibition, % at 20 µM; 330,000 compounds, 2.2% hits; AID 463190;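 active means inhibition of at least 40%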;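 further: mutant grown at 25 °C; 0% = DMSO wells with yeast and 100% = wells holding no yeast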
tim23-1 inh – tim23-1 yeast growth inhibition; S. cerevisiae tim23-1 growth, BacTiter-Glo luminescence, 24 h; inhibition, % at 20 µM; 330,000 compounds, 1.3% hits; AID 463212;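 active means growth inhibition of the mutant yeast at or above 50%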;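 further: temperature-sensitive mutant grown at 25 °C; plate controls were DMSO-treated mutant yeast for no effect and medium wells lacking yeast for full effect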
SKKanGAS inh – blocks kanamycin growth of S. pyogenes SKKanGAS strain; BacTiter-Glo, 6 h; inhibition, % at 7.5 µM; 300,000 compounds, 1.3% hits; AID 1662;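 active means mean replicate score, as percent of positive control median, at least 50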;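 further: strain carries kanamycin resistance gene driven by streptokinase promoter and grows in 40 µg/ml kanamycin; loss of luminescence reflects streptokinase promoter inhibition or plain growth inhibition; 0% = median of DMSO wells and 100% = positive control at its reference dose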
VATPase regulator – modulates yeast V-ATPase proton transport | response, % at 10 µM | S. cerevisiae pHLuorin cytosolic pH | 980 compounds, 2% hits | shares compounds with V-ATPase pH; in the data active means response above about 24%;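 further: plate controls were vehicle wells for no effect and positive control wells for full effect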
Active calls of the source: *; . = no result given. Rows were chosen to be rich in hits. Some 4.6% of all compounds tested hit in one or more screens of this group.

SMILES	V-ATPase pH	PfHsp90 yeast 2	TIM10 inh	tim10-1 inh	tim23-1 inh	SKKanGAS inh	VATPase regulator
CC(C)(C)C(=O)O[C@H]1CC[C@@]2(C)C(=CC(=O)C3C2CC[C@]2(C)C(=O)[C@@H](F)CC32)C1 (stereo partly specified)	-2.9	1.2	14.9	8.5	23.3	.	.
C[C@]1(O)CC[C@H]2[C@@H]3CCC4=CC(=O)CC[C@]4(C)[C@@]3(F)[C@@H](O)C[C@@]21C	9.2*	.	.	.	.	.	0.5
c1ccc(Nc2ccc(Nc3ccccc3)cc2)cc1	2.5	3.0	15.4	30.6	22.2	.	.
CC1(C)C(C(=O)N2CCN(c3ccc(Cl)cc3)CC2)C1(C)C	2.2	2.5	10.7	21.1	24.1	2.1	.
COc1ccc(N2C(=O)/C(=C/c3ccc(C)o3)C(=O)NC2=S)cc1	10.5*	7.7	-4.5	11.9	15.8	-10.7	81.9*
C[C@]12CCC3C(CC[C@H]4C[C@@H](O)CC[C@]34C)C1CC[C@@H]2OC(=O)[C@H](N)CCCCN (stereo partly specified)	-2.2	27.1	-132.1	-65.2	-175.1	.	.
O=C(Nc1ccc(F)cc1)c1c(O)c2c(n(Cc3ccccc3)c1=O)CCCC2	10.0*	5.0	17.0	10.7	11.1	-4.8	3.6
Cc1cc(OCC(=O)N2CCC(C(=O)O)(c3ccccc3)CC2)c2c(C)c(C)c(=O)oc2c1	10.3*	16.0	3.1	-6.1	-1.2	7.3	0.2
Cc1ccccc1CN1CCNCC1	10.9*	-51.5	12.4	18.6	12.4	-0.8	0.9
Cc1ccsc1/C=C1\C(=O)NC(=S)N(C)C1=O	11.3*	-6.3	9.6	17.7	22.2	-6.5	44.5*
C/C(=N\N1CCCCCC1)c1c(O)n(-c2ccc(C)cc2)c(=O)[nH]c1=O	8.7*	10.5	35.2	37.0	16.1	-0.6	-4.1
CN1Cc2cnnn2-c2ccccc2C1c1ccccc1 (stereo unspecified)	-0.6	18.3	.	.	.	.	.
